A short description of experiment [1]: ATG_PXRE_CIS: Attagene CIS-FACTORIAL HepG2 Assay for human Pregnane X Receptor Element (PXRE) (AID 2282957). The conditions noted are these: HepG2 Attagene CIS-FACTORIAL PXRE reporter, mRNA; actives raise or lower the signal. In short, it runs like this: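 HepG2 cells transiently transfected with cis-element-driven multiplexed reporter units; after 24 h chemical exposure, reporter mRNA measured by RT-PCR, 6-FAM labelling, HpaI digestion and capillary electrophoresis. Bidirectional fitting relative to DMSO.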

Experiment [2] in a line: ATG_RORE_CIS: Attagene CIS-FACTORIAL HepG2 Assay for human RAR-related Orphan Receptor Element (RORE) (AID 2282959). The conditions noted are these: HepG2 Attagene cis-factorial RORE reporter, mRNA; actives raise or lower the signal. In short, it runs like this:
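Transient MRTU transfection of human HepG2 liver cells (FuGene 6); 24 h compound exposure; TriZol RNA, oligo(dT) RT, PCR, FAM labeling, HpaI cut, CE fragment analysis. DMSO = negative control/baseline.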

The nature of experiment [3]: ATG_Sox_CIS: Attagene CIS-FACTORIAL HepG2 Assay for human SRY-box transcription factor (SOX) (AID 2282960). The conditions noted are these: HepG2 Attagene cis-factorial SOX reporter, mRNA; actives raise or lower the signal. In a few lines: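 Endogenous factor activity in human liver HepG2 cells carrying transfected cis-regulated reporter units. RNA taken 24 h post-dose, reverse-transcribed, PCR-amplified and sized by capillary electrophoresis. Gain or loss of signal fitted relative to DMSO.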

Experiment [4] concerns the target Transcription factor Sp1 (Homo sapiens) (UniProt P08047). Description: ATG_Sp1_CIS: Attagene CIS-FACTORIAL HepG2 Assay for human Specificity Protein 1 (Sp1) (AID 2282961). The conditions noted are these: HepG2 Sp1 cis-reporter transcription, actives raise or lower the signal. In a few lines: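 Transient MRTU-transfected HepG2, 24 h compound exposure. Total RNA → oligo(dT) RT → PCR of reporter → 6-FAM primer extension → HpaI digest → CE. Endpoint fitted both directions vs DMSO.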

Experiment [5] can be described thus: ATG_SREBP_CIS: Attagene CIS-FACTORIAL HepG2 Assay for human Sterol Regulatory Element Binding (SREBP) (AID 2282962). The conditions noted are these: HepG2 Attagene cis-factorial SREBP reporter, mRNA; actives raise or lower the signal. In a few lines: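 mRNA induction of transfected cis-promoter reporters in HepG2 cells, 24 h post-dose. Detection: RT-PCR with 6-FAM-labelled products, HpaI digest, capillary electrophoresis. DMSO served as negative control and baseline.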

Experiment [6] is described as follows: ATG_TA_CIS: Attagene CIS-FACTORIAL HepG2 Assay for human TA Basal Promoter (AID 2282964). The conditions noted are these: HepG2 Attagene CIS-factorial TA basal promoter reporter; actives raise or lower the signal. In short, it runs like this:
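Transient MRTU transfection of HepG2 preceded 24 h compound exposure. Reporter mRNA levels were then read by RT-PCR with capillary electrophoresis, and this background-control endpoint was fitted bidirectionally to DMSO.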

Experiment [7] in a line: ATG_TAL_CIS: Attagene CIS-FACTORIAL HepG2 Assay for human TAL Basal Promoter (AID 2282966).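 Further: background control endpoint measuring basal TAL promoter reporter mRNA not a specific factor.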 The conditions noted are these: HepG2 Attagene cis-factorial TAL promoter reporter; actives raise or lower the signal. In short, it runs like this: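 HepG2 cells transiently transfected with multiplexed cis-promoter reporter units, dosed 24 h. Reporter mRNA quantified by RT-PCR, 6-FAM labelling, HpaI digestion and capillary electrophoresis; TAL basal promoter serves as background control, fitted bidirectionally versus DMSO.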

The nature of experiment [8]: ATG_TGFb_CIS: Attagene CIS-FACTORIAL HepG2 Assay for human Transforming Growth Factor (TGF) (AID 2282967). The conditions noted are these: HepG2 Attagene CIS TGFb reporter, mRNA transcription; actives raise or lower the signal. In short, it runs like this:
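After a 24-hour incubation with compound, transfected HepG2 cells were lysed for RNA; reporter cDNA was amplified, fluorescently end-labeled and separated by CE. DMSO served as baseline for bidirectional fits.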

The nature of experiment [9]: ATG_VDRE_CIS: Attagene CIS-FACTORIAL HepG2 Assay for human Vitamin D Receptor Element (VDRE) (AID 2282968). The conditions noted are these: HepG2 VDRE cis-reporter transcription, actives raise or lower the signal. In a few lines: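 HepG2 cells transiently transfected with cis-element reporter units, dosed 24 h; reporter mRNA measured by RT-PCR, 6-FAM labeling, HpaI digestion and capillary electrophoresis. Activity fitted bidirectionally against DMSO baseline.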

Experiment [10] has as its target Nuclear receptor subfamily 1 group I member 3 (Homo sapiens) (UniProt Q14994). Description: ATG_CAR_TRANS: Attagene TRANS-FACTORIAL HepG2 Assay for human Constitutive Androstane Receptor (CAR) (AID 2282969; active means hit-call score of the fitted dose curve at least 0.9, where 1 is the maximum;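 further: activators raise reporter mRNA above DMSO so AC50 marks induction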). The conditions noted are these: HepG2 Attagene TRANS-FACTORIAL CAR reporter. In a few lines: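 HepG2 cells transiently transfected with multiplexed GAL4-UAS reporter units expressing chimeric NR-Gal4 proteins; compound exposure 24 h. Reporter mRNA measured by RT-PCR, 6-FAM labelling, HpaI digestion and capillary electrophoresis; gain-of-signal fitted against DMSO baseline.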

The target of experiment [11] is Steroid hormone receptor ERR1 (Homo sapiens) (UniProt P11474). As to the kind of experiment: ATG_ERRa_TRANS: Attagene TRANS-FACTORIAL HepG2 Assay for human Estrogen-Related Receptor alpha (ERRa) (AID 2282971; active means hit-call score of the fitted dose curve at least 0.9, where 1 is the maximum). The conditions noted are these: HepG2 Attagene TRANS reporter, ERRa transactivation. In short, it runs like this: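 HepG2 cells transiently transfected with GAL4-UAS reporter units and chimeric NR-Gal4 constructs; after 24 hour compound incubation, reporter mRNA quantified by RT-PCR, fluorescent labelling and capillary electrophoresis, gain of signal versus DMSO.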

Experiment [12] deals with X-box-binding protein 1 (Homo sapiens) (UniProt P17861). Description: ATG_Xbp1_CIS: Attagene CIS-FACTORIAL HepG2 Assay for human X-box Binding Protein 1 (XBP1) (AID 2282972). The conditions noted are these: HepG2 XBP1 cis-element reporter, Attagene multiplex; actives raise or lower the signal. In short, it runs like this:
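Fluorescence-labelled cDNA fragments from reporter transcripts, separated by capillary electrophoresis, give the signal. Source: HepG2 cells transfected with promoter-driven reporter units, harvested 24 h post-dose. DMSO served as reference for bidirectional curve fitting.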

The nature of experiment [13]: ATG_M_19_TRANS: Attagene TRANS-FACTORIAL HepG2 Assay for M19 Transcription Factor (Internal Marker) (AID 2282974; active means hit-call score of the fitted dose curve at least 0.9, where 1 is the maximum). The conditions noted are these: HepG2 Attagene TRANS-FACTORIAL M19 internal marker reporter. In a few lines:
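Fluorescence of 6-FAM-labelled reporter cDNA fragments, separated by capillary electrophoresis, served as the readout. These derived from HepG2 cells carrying transfected GAL4-UAS reporter units after 24 h dosing, with DMSO as negative control.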

For experiment [14], the target named is Estrogen-related receptor gamma (Homo sapiens) (UniProt P62508). Description: ATG_ERRg_TRANS: Attagene TRANS-FACTORIAL HepG2 Assay for human Estrogen-Related Receptor gamma (ERRg) (AID 2282977; active means hit-call score of the fitted dose curve at least 0.9, where 1 is the maximum;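 further: hits increase reporter signal over DMSO so potencies reflect activators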). The conditions noted are these: HepG2 Attagene TRANS reporter, ERRg transactivation. In a few lines:
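Transient HepG2 transfectants, 24 h compound exposure, GAL4-UAS reporter mRNA by RT-PCR/6-FAM labelling/capillary electrophoresis; positive direction vs DMSO.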

For experiment [15], the target named is Glucocorticoid receptor (Homo sapiens) (UniProt P04150). As to the kind of experiment: ATG_GR_TRANS: Attagene TRANS-FACTORIAL HepG2 Assay for human Glucocorticoid Receptor (GR) (AID 2282978; active means hit-call score of the fitted dose curve at least 0.9, where 1 is the maximum;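 further: activators score as hits since higher reporter transcript over DMSO is fitted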). The conditions noted are these: HepG2 Attagene TRANS GR reporter, mRNA transcription. In short, it runs like this:
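Fluorescent capillary-electrophoresis quantitation of reporter mRNA is the readout, taken 24 h after dosing human HepG2 cells carrying transiently transfected GAL4-UAS reporter units activated by chimeric NR-GAL4 fusions; activity scored as induction over DMSO.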

Experiment [16] addresses Signal transducer and activator of transcription 3 (Homo sapiens) (UniProt P40763). As to the kind of experiment: ATG_STAT3_CIS: Attagene CIS-FACTORIAL HepG2 Assay for human Signal Transducer and Activator of Transcription 3 (STAT3) (AID 2282963). The conditions noted are these: HepG2, Attagene cis-factorial STAT3 reporter transcription; actives raise or lower the signal. In short, it runs like this:
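HepG2 cells transiently transfected with cis-element-driven multiple reporter transcription units; after 24 h chemical exposure, reporter mRNA measured by RT-PCR, 6-FAM primer-extension labelling, HpaI digestion and capillary electrophoresis. Bidirectional fitting versus DMSO baseline.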

The nature of experiment [17]: ATG_TCF_b_cat_CIS: Attagene CIS-FACTORIAL HepG2 Assay for human T-Cell-Factor with beta-catenin (TCF/b-cat) (AID 2282965). The conditions noted are these: HepG2 TCF/beta-catenin cis-reporter transcription, actives raise or lower the signal. In short, it runs like this:
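HepG2 cells transiently transfected with multiple cis-promoter-regulated reporter transcription units, so endogenous transcription factor activity is measured. Reporter mRNA read 24 hours after dosing by RT-PCR, fluorescent labelling and capillary electrophoresis; bidirectional fitting against DMSO.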

Experiment [18] addresses Estrogen receptor (Homo sapiens) (UniProt P03372). As to the kind of experiment: ATG_ERa_TRANS: Attagene TRANS-FACTORIAL HepG2 Assay for human Estrogen Receptor alpha (ERa) (AID 2282970; active means hit-call score of the fitted dose curve at least 0.9, where 1 is the maximum). The conditions noted are these: HepG2 Attagene TRANS ERa GAL4 reporter, mRNA. In short, it runs like this:
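HepG2 cells transiently transfected with multiplexed GAL4-UAS reporter units read out chimeric NR-Gal4 activity. After 24 h compound exposure, reporter mRNA was quantified by RT-PCR, 6-FAM labeling, HpaI digestion and capillary electrophoresis, relative to DMSO.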

The nature of experiment [19]: ATG_GAL4_TRANS: Attagene TRANS-FACTORIAL HepG2 Assay for GAL4 (Internal Marker) (AID 2282976; active means hit-call score of the fitted dose curve at least 0.9, where 1 is the maximum). The conditions noted are these: HepG2 Attagene TRANS GAL4 internal marker reporter. In short, it runs like this:
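Background-control readout: GAL4-UAS reporter transcript in transiently transfected HepG2 cells after 24 h compound exposure. Measured by RT-PCR, 6-FAM primer extension, HpaI digest and capillary electrophoresis; gain-of-signal fit versus DMSO.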

Here are results for five molecules from PubChem BioAssay (EPA / NIEHS).

Results filed as inconclusive are left out. Calls of active or inactive are those of the source. How the source made its calls, unless noted: active means hit-call score of the fitted dose curve at least 0.9, where 1 is the maximum; inactive means score below 0.9.

For orientation: AC50 means the concentration giving half of the maximal activity seen.

Glucocorticoid receptor (Homo sapiens), sequence (P04150 whole entry, looked up, the tested form may be a part): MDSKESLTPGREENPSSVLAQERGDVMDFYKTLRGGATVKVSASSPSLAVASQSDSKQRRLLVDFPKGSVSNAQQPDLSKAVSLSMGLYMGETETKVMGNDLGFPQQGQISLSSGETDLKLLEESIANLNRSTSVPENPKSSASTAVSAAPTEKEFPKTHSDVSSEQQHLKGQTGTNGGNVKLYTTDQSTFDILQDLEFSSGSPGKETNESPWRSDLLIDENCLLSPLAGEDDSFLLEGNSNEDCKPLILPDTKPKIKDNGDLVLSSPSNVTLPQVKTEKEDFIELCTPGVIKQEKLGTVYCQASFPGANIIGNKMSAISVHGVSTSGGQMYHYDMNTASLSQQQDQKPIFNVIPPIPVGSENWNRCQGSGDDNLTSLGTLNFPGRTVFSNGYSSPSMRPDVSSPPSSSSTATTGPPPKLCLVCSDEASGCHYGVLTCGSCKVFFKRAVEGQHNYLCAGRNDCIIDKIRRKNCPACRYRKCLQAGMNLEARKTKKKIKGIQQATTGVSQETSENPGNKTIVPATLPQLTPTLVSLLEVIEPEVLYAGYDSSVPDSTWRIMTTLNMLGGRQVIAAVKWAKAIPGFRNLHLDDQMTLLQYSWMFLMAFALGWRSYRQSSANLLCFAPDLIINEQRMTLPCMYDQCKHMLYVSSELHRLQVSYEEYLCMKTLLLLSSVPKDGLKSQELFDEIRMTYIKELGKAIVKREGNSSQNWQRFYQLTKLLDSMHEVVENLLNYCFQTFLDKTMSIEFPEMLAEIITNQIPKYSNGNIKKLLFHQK
Nuclear receptor subfamily 1 group I member 3 (Homo sapiens), sequence (Q14994 whole entry, looked up, the tested form may be a part): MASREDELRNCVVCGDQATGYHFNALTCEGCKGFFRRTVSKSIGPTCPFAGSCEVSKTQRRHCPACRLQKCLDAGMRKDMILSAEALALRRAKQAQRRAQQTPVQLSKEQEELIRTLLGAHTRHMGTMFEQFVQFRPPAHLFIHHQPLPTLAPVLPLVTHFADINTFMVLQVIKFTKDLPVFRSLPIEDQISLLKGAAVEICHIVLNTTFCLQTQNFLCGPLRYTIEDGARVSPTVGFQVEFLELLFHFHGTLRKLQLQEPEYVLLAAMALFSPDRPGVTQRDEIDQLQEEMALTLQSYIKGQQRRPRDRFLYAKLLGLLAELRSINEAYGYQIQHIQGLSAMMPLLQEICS
Transcription factor Sp1 (Homo sapiens), sequence (P08047 whole entry, looked up): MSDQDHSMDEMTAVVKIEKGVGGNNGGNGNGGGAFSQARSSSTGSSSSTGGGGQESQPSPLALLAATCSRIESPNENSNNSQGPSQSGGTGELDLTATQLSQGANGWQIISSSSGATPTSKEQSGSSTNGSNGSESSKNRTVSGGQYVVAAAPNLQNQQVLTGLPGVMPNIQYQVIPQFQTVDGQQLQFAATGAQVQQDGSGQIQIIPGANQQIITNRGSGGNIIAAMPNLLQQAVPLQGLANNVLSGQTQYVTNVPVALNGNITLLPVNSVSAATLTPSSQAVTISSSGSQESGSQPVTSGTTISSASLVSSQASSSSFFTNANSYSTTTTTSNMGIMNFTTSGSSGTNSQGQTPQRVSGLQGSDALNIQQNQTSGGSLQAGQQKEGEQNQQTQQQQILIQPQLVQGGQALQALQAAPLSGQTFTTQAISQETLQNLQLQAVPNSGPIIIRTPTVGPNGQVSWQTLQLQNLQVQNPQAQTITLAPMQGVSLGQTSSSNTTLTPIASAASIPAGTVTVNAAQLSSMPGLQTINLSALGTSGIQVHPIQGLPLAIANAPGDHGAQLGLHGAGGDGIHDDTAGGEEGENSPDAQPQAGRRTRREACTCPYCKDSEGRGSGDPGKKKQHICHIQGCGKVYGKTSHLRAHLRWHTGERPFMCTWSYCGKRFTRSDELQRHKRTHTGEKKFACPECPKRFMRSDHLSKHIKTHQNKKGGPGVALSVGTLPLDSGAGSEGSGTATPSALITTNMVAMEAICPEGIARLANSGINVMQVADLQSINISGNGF
Estrogen receptor (Homo sapiens), sequence (P03372 whole entry, looked up, the tested form may be a part): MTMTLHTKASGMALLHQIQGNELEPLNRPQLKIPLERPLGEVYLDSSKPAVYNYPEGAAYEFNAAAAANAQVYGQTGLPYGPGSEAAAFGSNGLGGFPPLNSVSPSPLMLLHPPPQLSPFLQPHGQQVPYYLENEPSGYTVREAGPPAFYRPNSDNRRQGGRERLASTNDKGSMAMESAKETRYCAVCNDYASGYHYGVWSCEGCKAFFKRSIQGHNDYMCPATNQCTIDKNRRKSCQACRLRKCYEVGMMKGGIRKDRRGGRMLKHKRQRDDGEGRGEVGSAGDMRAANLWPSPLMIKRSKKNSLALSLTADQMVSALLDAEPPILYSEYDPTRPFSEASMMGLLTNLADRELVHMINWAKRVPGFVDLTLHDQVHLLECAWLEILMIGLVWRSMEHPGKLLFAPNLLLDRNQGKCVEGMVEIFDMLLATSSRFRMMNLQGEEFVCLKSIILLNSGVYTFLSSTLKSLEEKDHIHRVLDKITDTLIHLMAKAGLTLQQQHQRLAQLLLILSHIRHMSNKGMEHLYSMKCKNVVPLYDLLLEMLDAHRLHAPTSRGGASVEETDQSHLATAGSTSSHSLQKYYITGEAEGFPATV
Signal transducer and activator of transcription 3 (Homo sapiens), sequence (P40763 whole entry, looked up): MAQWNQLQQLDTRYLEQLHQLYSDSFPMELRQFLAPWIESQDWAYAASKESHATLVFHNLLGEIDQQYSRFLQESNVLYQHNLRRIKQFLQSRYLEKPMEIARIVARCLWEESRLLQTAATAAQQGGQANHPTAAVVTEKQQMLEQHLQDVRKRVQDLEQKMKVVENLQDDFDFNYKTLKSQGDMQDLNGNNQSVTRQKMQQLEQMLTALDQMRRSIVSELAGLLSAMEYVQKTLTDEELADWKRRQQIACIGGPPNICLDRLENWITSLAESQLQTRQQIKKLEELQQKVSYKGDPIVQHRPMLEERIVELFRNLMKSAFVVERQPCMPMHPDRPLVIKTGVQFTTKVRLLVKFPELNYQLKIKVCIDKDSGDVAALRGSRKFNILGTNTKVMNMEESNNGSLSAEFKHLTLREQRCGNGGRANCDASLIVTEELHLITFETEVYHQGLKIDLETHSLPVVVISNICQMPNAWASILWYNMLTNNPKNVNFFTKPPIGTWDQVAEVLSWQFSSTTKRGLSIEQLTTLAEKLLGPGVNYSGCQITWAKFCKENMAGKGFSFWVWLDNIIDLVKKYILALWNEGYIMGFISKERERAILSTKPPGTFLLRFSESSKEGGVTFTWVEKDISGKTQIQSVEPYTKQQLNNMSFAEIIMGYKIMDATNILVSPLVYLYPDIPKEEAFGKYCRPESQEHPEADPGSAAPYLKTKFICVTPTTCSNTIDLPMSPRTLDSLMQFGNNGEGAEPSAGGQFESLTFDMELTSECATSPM
X-box-binding protein 1 (Homo sapiens), sequence (P17861 whole entry, looked up, the tested form may be a part): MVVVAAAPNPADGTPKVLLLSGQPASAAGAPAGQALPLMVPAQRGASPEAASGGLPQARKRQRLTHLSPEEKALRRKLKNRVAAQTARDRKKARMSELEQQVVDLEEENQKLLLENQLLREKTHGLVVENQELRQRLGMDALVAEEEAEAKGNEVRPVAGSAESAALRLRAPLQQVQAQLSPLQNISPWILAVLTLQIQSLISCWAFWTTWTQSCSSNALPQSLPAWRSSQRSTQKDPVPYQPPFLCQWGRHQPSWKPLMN
Estrogen-related receptor gamma (Homo sapiens), sequence (P62508 whole entry, looked up, the tested form may be a part): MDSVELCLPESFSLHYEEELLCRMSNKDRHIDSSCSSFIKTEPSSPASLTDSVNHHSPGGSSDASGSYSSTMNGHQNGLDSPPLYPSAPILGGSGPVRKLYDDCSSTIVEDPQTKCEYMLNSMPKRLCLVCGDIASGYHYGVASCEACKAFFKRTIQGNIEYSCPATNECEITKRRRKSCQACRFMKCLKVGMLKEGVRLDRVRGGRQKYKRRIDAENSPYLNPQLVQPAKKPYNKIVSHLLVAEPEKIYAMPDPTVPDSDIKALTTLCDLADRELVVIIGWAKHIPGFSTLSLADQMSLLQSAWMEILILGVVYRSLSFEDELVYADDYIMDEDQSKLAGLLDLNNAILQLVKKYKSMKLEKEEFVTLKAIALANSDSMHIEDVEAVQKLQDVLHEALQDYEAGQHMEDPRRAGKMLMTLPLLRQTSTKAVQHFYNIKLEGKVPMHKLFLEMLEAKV
Steroid hormone receptor ERR1 (Homo sapiens), sequence (P11474 whole entry, looked up, the tested form may be a part): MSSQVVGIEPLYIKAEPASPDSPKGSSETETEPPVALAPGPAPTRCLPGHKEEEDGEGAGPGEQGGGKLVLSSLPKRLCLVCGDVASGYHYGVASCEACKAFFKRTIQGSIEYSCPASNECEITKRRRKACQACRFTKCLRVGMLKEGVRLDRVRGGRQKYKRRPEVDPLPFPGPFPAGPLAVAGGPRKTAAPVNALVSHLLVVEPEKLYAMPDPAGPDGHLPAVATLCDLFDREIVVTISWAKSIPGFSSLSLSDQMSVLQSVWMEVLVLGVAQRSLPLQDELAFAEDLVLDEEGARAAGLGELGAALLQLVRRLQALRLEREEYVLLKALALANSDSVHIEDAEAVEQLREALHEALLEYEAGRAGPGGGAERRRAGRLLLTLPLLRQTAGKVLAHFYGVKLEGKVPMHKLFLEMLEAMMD

Turning to `CCC(=O)C=Cc1ccc(OC)cc1`, the AC50 in experiment [1] was 26.9 µM (active); in experiment [3], 70.4 µM (active); in experiment [9], 65.6 µM (active). In addition, the result in experiment [2], in experiment [4], in experiment [5], in experiment [6], in [7] and in experiment [8] was inactive. For the same molecule, the result in experiment [10], in [11], in [12], in [13], in experiment [14] and in experiment [15] was inactive.

Regarding `FC(F)(F)N1C(F)(F)C(F)(F)OC(F)(F)C1(F)F`, the call in experiment [1], in [2], in experiment [3], in experiment [4], in experiment [16] and in [6] was inactive. Moreover, the outcome in experiment [17], in experiment [7], in [8], in experiment [9], in experiment [10] and in experiment [18] was inactive. Moreover, the molecule was called inactive in [12] and in [19].

Consider `CN(C)CCOC(c1ccccc1)c1ccccc1`, for which the AC50 in experiment [1] is 151 µM (active); in [5], 45.5 µM (active). Also, the outcome in experiment [2], in experiment [3], in experiment [4], in [16], in experiment [6] and in [17] was inactive. For the same molecule, the result in experiment [7], in [8], in experiment [18], in [12] and in experiment [15] was inactive.

Turning to `Clc1ccc(Nc2nnc(Cc3ccncc3)c3ccccc23)cc1`, the AC50 in [1] was 1.45 µM (active); in experiment [2], 15.8 µM (active); in [6], 23.2 µM (active); in experiment [7], 11.2 µM (active); in experiment [9], 7.35 µM (active). Also, the molecule was called inactive in [3], in experiment [4], in [5], in [16], in experiment [8] and in [10]. Further, the molecule was classed as inactive in [12] and in experiment [13].

For `CCCCCCCCC(C)=O`, the molecule was called inactive in experiment [1], in [2], in experiment [3], in experiment [4], in experiment [5] and in experiment [16]. Further, the result in [6], in experiment [7], in experiment [8], in experiment [9], in experiment [10] and in experiment [18] was inactive. In addition, the call in experiment [12], in experiment [13] and in [15] was inactive.
